According to ChEMBL document CHEMBL2218924, “A broad activity screen in support of a chemogenomic map for kinase signalling research and drug discovery” (Biochem J, 2013):

Key:
[1] = target: T1, Muscle, skeletal receptor tyrosine-protein kinase (Homo sapiens) (UniProt O15146); conditions: at 1 µM
T1 sequence (whole entry): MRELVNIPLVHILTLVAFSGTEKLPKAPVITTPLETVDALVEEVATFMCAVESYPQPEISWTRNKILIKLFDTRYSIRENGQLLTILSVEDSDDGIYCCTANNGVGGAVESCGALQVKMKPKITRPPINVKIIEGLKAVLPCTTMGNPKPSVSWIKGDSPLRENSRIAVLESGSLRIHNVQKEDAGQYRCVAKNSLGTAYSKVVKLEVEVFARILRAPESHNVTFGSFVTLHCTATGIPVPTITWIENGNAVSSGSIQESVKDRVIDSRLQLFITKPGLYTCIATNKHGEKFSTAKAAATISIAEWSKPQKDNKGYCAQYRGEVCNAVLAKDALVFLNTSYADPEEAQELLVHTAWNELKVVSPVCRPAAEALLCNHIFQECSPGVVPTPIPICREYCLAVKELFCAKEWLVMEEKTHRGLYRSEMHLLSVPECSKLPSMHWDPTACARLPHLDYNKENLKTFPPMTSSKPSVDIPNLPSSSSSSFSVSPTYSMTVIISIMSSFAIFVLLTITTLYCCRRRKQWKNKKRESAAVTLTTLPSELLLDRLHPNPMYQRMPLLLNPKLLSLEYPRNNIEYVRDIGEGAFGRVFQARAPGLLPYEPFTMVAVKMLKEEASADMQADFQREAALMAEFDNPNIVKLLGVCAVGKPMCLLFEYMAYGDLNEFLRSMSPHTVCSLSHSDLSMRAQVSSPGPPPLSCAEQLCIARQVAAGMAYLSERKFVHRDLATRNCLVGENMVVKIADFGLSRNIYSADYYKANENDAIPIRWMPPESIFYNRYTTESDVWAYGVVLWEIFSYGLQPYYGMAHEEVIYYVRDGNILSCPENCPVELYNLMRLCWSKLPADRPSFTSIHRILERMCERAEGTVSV

[2] = target: T1, Muscle, skeletal receptor tyrosine-protein kinase (Homo sapiens); conditions: at 10 µM
[3] = target: T2, Serine/threonine-protein kinase Nek11 (Homo sapiens) (UniProt Q8NG66); conditions: at 1 µM
T2 sequence (whole entry): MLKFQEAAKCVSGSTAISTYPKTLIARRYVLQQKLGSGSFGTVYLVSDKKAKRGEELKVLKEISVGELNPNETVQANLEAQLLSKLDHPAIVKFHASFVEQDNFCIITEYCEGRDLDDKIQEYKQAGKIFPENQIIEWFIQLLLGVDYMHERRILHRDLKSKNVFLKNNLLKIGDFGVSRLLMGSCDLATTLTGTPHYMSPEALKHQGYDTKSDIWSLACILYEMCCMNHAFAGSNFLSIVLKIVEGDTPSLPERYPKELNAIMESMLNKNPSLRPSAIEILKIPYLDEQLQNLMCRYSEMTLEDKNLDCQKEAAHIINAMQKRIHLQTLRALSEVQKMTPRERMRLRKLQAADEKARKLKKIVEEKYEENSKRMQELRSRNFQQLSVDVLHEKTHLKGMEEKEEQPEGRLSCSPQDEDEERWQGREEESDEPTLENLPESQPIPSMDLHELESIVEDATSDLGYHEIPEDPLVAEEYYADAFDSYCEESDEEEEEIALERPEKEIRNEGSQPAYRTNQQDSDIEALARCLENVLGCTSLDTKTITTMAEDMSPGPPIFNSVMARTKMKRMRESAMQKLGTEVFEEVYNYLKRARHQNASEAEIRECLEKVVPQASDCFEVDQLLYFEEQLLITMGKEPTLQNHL

[4] = target: T2, Serine/threonine-protein kinase Nek11 (Homo sapiens); conditions: at 10 µM
[5] = target: T3, Serine/threonine-protein kinase Nek2 (Homo sapiens) (UniProt P51955); conditions: at 1 µM
T3 sequence (whole entry): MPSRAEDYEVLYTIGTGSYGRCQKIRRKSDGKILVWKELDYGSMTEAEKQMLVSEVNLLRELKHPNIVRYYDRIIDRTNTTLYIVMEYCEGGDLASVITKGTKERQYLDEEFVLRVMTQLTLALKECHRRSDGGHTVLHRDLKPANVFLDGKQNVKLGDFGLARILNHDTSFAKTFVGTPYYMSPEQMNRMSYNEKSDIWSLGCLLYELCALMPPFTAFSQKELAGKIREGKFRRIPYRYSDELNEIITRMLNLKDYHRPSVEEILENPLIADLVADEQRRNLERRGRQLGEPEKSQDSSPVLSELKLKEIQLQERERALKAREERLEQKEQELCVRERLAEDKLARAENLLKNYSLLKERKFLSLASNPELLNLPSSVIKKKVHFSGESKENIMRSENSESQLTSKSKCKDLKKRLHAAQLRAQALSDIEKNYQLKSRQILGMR

[6] = target: T3, Serine/threonine-protein kinase Nek2 (Homo sapiens); conditions: at 10 µM
[7] = target: T4, Serine/threonine-protein kinase Nek3 (Homo sapiens) (UniProt P51956); conditions: at 1 µM
T4 sequence (whole entry): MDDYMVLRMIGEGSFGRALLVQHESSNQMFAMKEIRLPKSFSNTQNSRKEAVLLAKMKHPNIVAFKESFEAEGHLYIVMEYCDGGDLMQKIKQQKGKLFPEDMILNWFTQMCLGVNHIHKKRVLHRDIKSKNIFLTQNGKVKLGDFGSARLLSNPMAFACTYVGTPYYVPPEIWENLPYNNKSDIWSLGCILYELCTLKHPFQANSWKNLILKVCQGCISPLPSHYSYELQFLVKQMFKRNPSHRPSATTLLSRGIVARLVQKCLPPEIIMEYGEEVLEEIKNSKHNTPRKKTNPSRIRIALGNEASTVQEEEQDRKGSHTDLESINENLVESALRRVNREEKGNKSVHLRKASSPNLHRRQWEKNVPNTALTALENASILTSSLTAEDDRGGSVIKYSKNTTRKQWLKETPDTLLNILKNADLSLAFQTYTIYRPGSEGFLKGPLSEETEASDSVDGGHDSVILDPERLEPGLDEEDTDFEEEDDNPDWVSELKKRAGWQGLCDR

[8] = target: T4, Serine/threonine-protein kinase Nek3 (Homo sapiens); conditions: at 10 µM
[9] = target: Serine/threonine-protein kinase tousled-like 2 (Homo sapiens) (UniProt Q86UE8); conditions: at 1 µM
[10] = target: Serine/threonine-protein kinase tousled-like 2 (Homo sapiens) (UniProt Q86UE8); conditions: at 10 µM

Chain of Serine/threonine-protein kinase tousled-like 2 (Homo sapiens) (Q86UE8 whole entry, looked up): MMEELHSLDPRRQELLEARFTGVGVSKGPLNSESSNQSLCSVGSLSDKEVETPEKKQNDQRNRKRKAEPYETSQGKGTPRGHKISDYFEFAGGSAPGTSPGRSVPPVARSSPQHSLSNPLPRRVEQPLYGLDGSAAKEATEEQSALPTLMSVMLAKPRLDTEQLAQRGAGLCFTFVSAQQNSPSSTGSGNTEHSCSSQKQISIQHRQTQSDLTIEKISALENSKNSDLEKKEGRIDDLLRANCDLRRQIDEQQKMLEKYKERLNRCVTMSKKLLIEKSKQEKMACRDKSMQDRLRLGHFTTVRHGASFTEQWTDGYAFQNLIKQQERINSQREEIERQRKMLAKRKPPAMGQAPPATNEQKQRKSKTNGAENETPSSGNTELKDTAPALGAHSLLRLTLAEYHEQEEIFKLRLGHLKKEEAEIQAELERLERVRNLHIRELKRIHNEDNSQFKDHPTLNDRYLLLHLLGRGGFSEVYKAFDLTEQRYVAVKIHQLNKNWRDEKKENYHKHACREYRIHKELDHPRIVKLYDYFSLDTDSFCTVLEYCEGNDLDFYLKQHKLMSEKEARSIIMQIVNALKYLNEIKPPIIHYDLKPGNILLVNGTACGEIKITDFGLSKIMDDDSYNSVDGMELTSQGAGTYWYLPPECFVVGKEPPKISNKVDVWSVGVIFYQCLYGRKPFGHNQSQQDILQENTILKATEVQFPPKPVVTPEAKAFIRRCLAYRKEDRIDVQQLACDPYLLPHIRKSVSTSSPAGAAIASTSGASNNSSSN

O=C1C(Cl)=C(N2C(=O)CCC2=O)C(=O)c2ccccc21
residual activity [1]: 76% | residual activity [2]: 84% | residual activity [3]: 41% | residual activity [4]: 33% | residual activity [5]: 93% | residual activity [6]: 89% | residual activity [7]: 74% | residual activity [8]: 87% | residual activity [9]: 94% | residual activity [10]: 95%

CC(C)[C@H](CO)Nc1nc(Nc2cc(N)cc(Cl)c2)c2ncn(C(C)C)c2n1
residual activity [1]: 62% | residual activity [2]: 10% | residual activity [3]: 84% | residual activity [4]: 48% | residual activity [6]: 76% | residual activity [7]: 85% | residual activity [8]: 70% | residual activity [9]: 95% | residual activity [10]: 73%

O=C(CCCc1ccc(-c2ccccc2F)cc1)Nc1ccc(O)cc1
residual activity [1]: 96% | residual activity [2]: 84% | residual activity [3]: 67% | residual activity [4]: 60% | residual activity [6]: 106% | residual activity [7]: 89% | residual activity [8]: 103% | residual activity [9]: 103% | residual activity [10]: 95%

O=C1Nc2ccccc2/C1=C\c1c(Cl)[nH]c2ccccc12
residual activity [1]: 78% | residual activity [2]: 70% | residual activity [3]: 64% | residual activity [4]: 29% | residual activity [6]: 77% | residual activity [7]: 82% | residual activity [10]: 76%

COc1ccc2c(c1)c(C1=C(c3c[nH]c4ccccc34)C(=O)NC1=O)cn2CCCN(C)C
residual activity [1]: 96% | residual activity [2]: 65% | residual activity [3]: 50% | residual activity [4]: 48% | residual activity [5]: 76% | residual activity [9]: 21% | residual activity [10]: 2%

COc1ccc(Cl)cc1NC(=O)Nc1cc(C)nc2ccccc12
residual activity [1]: 97% | residual activity [2]: 71% | residual activity [3]: 79% | residual activity [4]: 93% | residual activity [5]: 78% | residual activity [6]: 86% | residual activity [9]: 97% | residual activity [10]: 95%

CCN1/C(=C/C(C)=O)Sc2ccc(OC)cc21
residual activity [1]: 82% | residual activity [2]: 75% | residual activity [3]: 49% | residual activity [4]: 60%

Cn1sc(=O)n(Cc2ccccc2)c1=O
residual activity [1]: 73% | residual activity [2]: 86% | residual activity [3]: 43% | residual activity [4]: 62% | residual activity [5]: 95% | residual activity [6]: 87% | residual activity [7]: 83% | residual activity [8]: 97% | residual activity [9]: 84% | residual activity [10]: 80%

CCCC(=O)Oc1ccc2[nH]c(C(=O)c3cc4ccccc4[nH]3)cc2c1
residual activity [1]: 95% | residual activity [2]: 76% | residual activity [3]: 75% | residual activity [4]: 89% | residual activity [5]: 71% | residual activity [6]: 103% | residual activity [7]: 98% | residual activity [8]: 79% | residual activity [9]: 100% | residual activity [10]: 90%

COc1cc2nccc(Oc3ccc(NC(=S)NC(=O)c4ccccc4C)cc3)c2cc1OC
residual activity [1]: 81% | residual activity [2]: 56% | residual activity [3]: 99% | residual activity [4]: 87% | residual activity [5]: 78% | residual activity [6]: 82% | residual activity [8]: 60% | residual activity [9]: 101% | residual activity [10]: 85%

O=S(=O)(NCCNC/C=C/c1ccc(Br)cc1)c1cccc2cnccc12
residual activity [1]: 81% | residual activity [2]: 76% | residual activity [3]: 69% | residual activity [4]: 69%

NC(=O)Nc1sc(-c2ccc(F)cc2)cc1C(N)=O
residual activity [1]: 62% | residual activity [2]: 15% | residual activity [3]: 25% | residual activity [4]: 5% | residual activity [5]: 87% | residual activity [6]: 58% | residual activity [7]: 69% | residual activity [8]: 48% | residual activity [9]: 72% | residual activity [10]: 27%

Cn1c2ccccc2c2c3c(c4c5ccccc5n(CCC#N)c4c21)CNC3=O
residual activity [1]: 32% | residual activity [2]: 37% | residual activity [3]: 49% | residual activity [4]: 60% | residual activity [5]: 76% | residual activity [6]: 82% | residual activity [7]: 100%
